Compound activity deposited in PubChem by Broad Institute.
Wnt act: Wnt/beta-catenin pathway activators, primary screen, cell-based, plate reader, single point. Wnt/beta-catenin reporter cell assay, activator. actives 1.2% (n = 300,000). activation, % at 9.35 µM. AID 743398, 2014; in the data active means activation above about 30%, passing the limit was not always enough;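 further: 0% = neutral control wells and 100% = positive control wells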
HSF1 inhib: HSF1 inhibitors in luciferase reporter cells, primary screen, cell-based, NIH3T3, luminescence | activity change, negative = inhibition, % at 7.5 µM (by protocol) | actives 0.77% (n = 300,000) | NIH3T3-HGL HSE-luciferase, MG132-induced, luminescence 8 h; active compounds read low;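 active means more than half of replicate wells show activity change below -50%, luminescence cut by over half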;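 further: luciferase reports HSF-1 transcriptional activity via heat shock element; 0% = median of DMSO wells and -100% = zero luminescence signal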
MITF TRPM1 HTS: activators of MITF-driven TRPM1 promoter reporter, primary screen, cell-based, SK-MEL-5, luciferase, single point | SK-MEL-5 TRPM1-promoter luciferase, 24 h; % of positive control, neutral wells = 0 | activation, % at 12.5 µM | actives 0.75% (n = 300,000);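 active means mean activation of at least 80% with every replicate also reaching 80%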;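 further: 0% = neutral control wells and 100% = parthenolide positive control wells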
HSF-1 act: HSF-1 activators, primary screen, NIH3T3-HGL cells, MG132 stress, luminescence, single point. AID 504408, 2011. NIH3T3-HGL HSF-1 luciferase reporter, 8 h; 100% = twice DMSO control signal. activation, % at 9 µM. actives 1.7% (n = 300,000);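 active means mean replicate activation of at least 50% with a set share of replicates each reaching 50%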;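 further: 0% = median of the neutral control wells and 100% = twice that signal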
esBAF inh: Bmi1 luciferase reporter increase in mESCs, primary screen, esBAF inhibitor project, mouse ES cells, Bmi1 luciferase knock-in, single point | 24 h; 100% = twice the neutral-well signal | reporter increase, % at 12.5 µM | actives 2% (n = 350,000) | AID 602393, 2012; in the data active means activation above about 40%;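 further: 0% = median of the plate's neutral control wells and 100% = double that signal; a rise in the Bmi1 reporter signal indicates esBAF inhibition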
Numbers without * were called inactive. The list is not random: actives were taken first. Their share in the collection is about 3.9%.

For COc1cc(C)ccc1OCc1cc(C(=O)N(C)CCCN2CCOCC2)no1 the results were Wnt act inconclusive, HSF1 inhib -2, MITF TRPM1 HTS 127*, HSF-1 act -21 and esBAF inh 74*.
CCOC(=O)NC(=O)/C(C#N)=N/Nc1c(F)cccc1F was read as HSF1 inhib 25, MITF TRPM1 HTS 20 and HSF-1 act 64*.
`COc1ccc2nc(-c3ccccc3)nc(C3CCCCC3)c2c1` gave Wnt act -8, HSF1 inhib 2, MITF TRPM1 HTS 15, HSF-1 act 14 and esBAF inh 16.
CCc1ccc2c(c1)C(c1ccc(N3CCOCC3)cc1)=NNC(c1ccncc1)=N2 was read as Wnt act -3, HSF1 inhib 15, MITF TRPM1 HTS 1 and HSF-1 act 11.
Screening Cc1ccc(NC(=O)C2CCCN(c3ncccn3)C2)c(C)c1 (stereo unspecified) returned Wnt act 4, HSF1 inhib 2, MITF TRPM1 HTS 48, HSF-1 act 18 and esBAF inh 51*.
CCCSc1ccc(C(=O)Nc2ccc(F)cc2F)cn1 was read as Wnt act 8, HSF1 inhib 19, MITF TRPM1 HTS inconclusive, HSF-1 act 5 and esBAF inh 46*.
`COC(=O)c1ccc(N2CCN(C(C)=O)CC2)c(NC(=O)COc2ccccc2C)c1` gave Wnt act -2, HSF1 inhib -64*, MITF TRPM1 HTS -4, HSF-1 act -72 and esBAF inh -5.
Cc1cccc(Cn2cc(SCC(=O)Nc3nccs3)c3ccccc32)c1 was read as Wnt act 41*, HSF1 inhib 14, MITF TRPM1 HTS 68, HSF-1 act -7 and esBAF inh 65*.
Cc1ccc(N(C)C(=O)CN(C)S(=O)(=O)c2ccc3c(c2)n(C)c(=O)c(=O)n3C)cc1 was read as Wnt act 0, HSF1 inhib -91*, MITF TRPM1 HTS -8, HSF-1 act -93 and esBAF inh -8.
Screening CCC(=O)OCCNc1cc(Sc2nc3ccccc3s2)c2nonc2c1[N+](=O)[O-] returned Wnt act -1, HSF1 inhib 31, MITF TRPM1 HTS -58, HSF-1 act 85* and esBAF inh 3.
For O=C(NCC1CCCO1)c1cc(-c2ccc(F)cc2)no1 (stereo unspecified) the results were Wnt act 39*, HSF1 inhib 4, MITF TRPM1 HTS 12, HSF-1 act 26 and esBAF inh 27.
CCC(=O)N1[C@H](CO)[C@H](c2ccc(-c3cccnc3)cc2)[C@@H]1CN(C)C(C)=O was read as esBAF inh -10.
For C[C@H](CO)N1C[C@H](C)[C@H](CN(C)C(=O)c2ccccc2)Oc2ncc(C3=CCCC3)cc2C1=O the results were esBAF inh 0.
`COc1ccc2nc(SCc3cccnc3)c(C#N)cc2c1` gave HSF1 inhib 26, MITF TRPM1 HTS 23, HSF-1 act 24 and esBAF inh 12.
`CC(C)(C)CC(=O)Nc1nnc(-c2cccs2)s1` gave Wnt act 52*, HSF1 inhib 32, MITF TRPM1 HTS 44, HSF-1 act 48 and esBAF inh 48*.
Screening C[C@@H]1CN([C@H](C)CO)S(=O)(=O)c2ccc(C#Cc3ccccc3)cc2O[C@H]1CN(C)C returned esBAF inh -12.
COc1ccc(NC(=S)Nc2ccc(OC)cc2OC)c(OC)c1 was read as Wnt act 3, HSF1 inhib 0, MITF TRPM1 HTS 4 and HSF-1 act 0.
For COc1ccccc1C1=NOC(COC(=O)c2ccc(Br)cc2)C1 (stereo unspecified) the results were Wnt act -12, HSF1 inhib 3, MITF TRPM1 HTS 0, HSF-1 act 0 and esBAF inh -7.
`Cc1ccsc1/C=C/c1ccc2ccccc2n1` gave Wnt act -2, HSF1 inhib -24, MITF TRPM1 HTS -15, HSF-1 act -35 and esBAF inh -75.
Screening Cn1c(CN2CCN(c3ccc(Cl)cc3)CC2)nc2ccccc21 returned Wnt act -5, HSF1 inhib 22, MITF TRPM1 HTS -12 and HSF-1 act 64*.
CCC(=O)N1CC[C@@H]2[C@@H](CO)Nc3ccc(C#Cc4ccc(F)cc4)cc3[C@@H]21 was read as esBAF inh 2.
